This is part of a sample that, as a whole, favours compounds with a hit. Of some 83,000 tested, about 20% had one in any assay.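 Single-concentration screen, 48 h exposure, 96-well plates. Endpoint: percent growth. Below 10 = active.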 Calls of active or inactive are those of the source.
These molecules were tested on SN12C renal (assay: NCI-60 one-dose screen, 48 h (100 = growth as untreated, 0 = no growth, -100 = all killed)). Settings: 10 µM unless noted.
Description: Growth inhibition of the SN12C human tumor cell line is measured as a screen for anti-cancer activity. Cells are grown in 96 well plates and exposed to the test compound for 48 hours. Compounds are tested at a single concentration, which is 10^-5 M for most compounds. The reported endpoint is percent growth (GI% or GIPRCNT), where numbers from 0 - 100% represent growth inhibition, and numbers from -100% - 0 represent cell death. For example, a value of 40 represents 60% growth inhibition. A value of 0 means no net growth occurred over the course of the experiment. A value of -40 indicates 40% of cells at the beginning of the experiment died by the end of the experiment. A value of -100 means all cells are dead at the end of the experiment.
NCI-60 Human Tumor Cell Lines Screen was performed using the standard one-dose NCI protocol, which is described in more detail at https://dtp.cancer.gov/discovery_development/nci-60/default.htm.
Compounds with GIPRCNT values below 10 were considered active. Activity score was based on GIPRCNT using the following formula: […]
Score is 0 for GIPRCNT values of 100 or above, 50 for GIPRCNT values of 0, and 100 for GIPRCNT values of -100.
With `CC(C)(C)[C@H](OCc1cn([C@H]2C[C@@H](O)[C@@H](CO)O2)c(=O)[nH]c1=O)c1ccc(C#Cc2ccccc2)cc1[N+](=O)[O-]` the growth was 88.5% (inactive).
In the case of `COC(=O)c1nc(-c2ccccc2)oc1S(=O)(=O)N1CCN(c2ccc(OC)cc2)CC1`, the growth is reported as 85.4% (inactive).
In the case of `Nc1ncc(-c2ccc3ncnc(N4CCc5cc(F)c(Cl)cc54)c3c2)cn1`, the growth is reported as 26% (inactive).
For `COc1cc(/C=C2\C(=O)N(CCOc3cc(O)c4c(=O)cc(-c5ccccc5)oc4c3)c3ccccc32)cc(OC)c1O`, the growth was 65.9% (inactive).
For `Cc1ccc(-c2nn(CC(=O)N3CCOCC3)c(N)c2C#N)cc1`, the growth was 102% (inactive).
For `COc1cccc(/C=C2\CCc3ccccc3C2=O)c1`, the growth was 84.6% (inactive).
With `COC(=O)c1nc(-c2ccccc2)oc1S(=O)(=O)NCC(c1ccc(Cl)cc1)N1CCCCC1` (stereo not given) the growth was 75.5% (inactive).
With `C#Cc1ccc(NC(=O)Cc2ccc(/C=C/C(=O)c3nccn3C)cc2)cc1` the growth was 68% (inactive).
For `Cc1cccc(C)c1NC(=O)Nc1ccccc1`, the growth was 88.6% (inactive).
With `O=C1OCC2=C1C(c1cccc(F)c1)c1cc3c(cc1N2CCO)CCC3` (stereo not given) the growth was 26.7% (inactive).
`O=C(Nc1ncc(Cc2ccccc2)s1)c1cc(-c2ccccc2)nc2ccccc12` was tested, and the growth was 104% (inactive).
For `Clc1ccc2c(NCCCn3cnc4c(N5CCCC5)nc(Cl)nc43)ccnc2c1`, the growth was 94.3% (inactive).
In the case of `CCOC(=O)c1c(C)c2c(n1Cc1ccccc1)CSc1cc(C#N)c(=O)[nH]c1-2`, the growth is reported as 80.6% [100 µM] (inactive).
With `CCOc1ccc(N2C(=O)CCSC2=S)cc1` the growth was 101% (inactive).
In the case of `CCOC(=O)c1cc(C(=O)c2cc(OC)cc(OC)c2)n2ncccc12`, the growth is reported as 44.8% (inactive).
In the case of `CC1=NC(=S)NC(c2ccccc2)/C1=C1/CC(c2ccccc2O)NN1` (stereo not given), the growth is reported as 97.5% (inactive).
`COC(=O)CNC(=O)c1ccc(NC(=O)c2[nH]c(C)c(Cl)c2Cl)c(O[C@H]2CCNC2)c1` was tested, and the growth was 97.5% (inactive).
With `COc1cc2c(c(OC)c1OC)CCC(c1cccc(NC(=O)c3cccc(Cl)c3)c1)O2` (stereo not given) the growth was 92% (inactive).
`Cc1[nH]c(C(=O)Nc2ccccc2OC2CCNC2)c(Cl)c1Cl` (stereo not given) was tested, and the growth was 78.2% (inactive).
With `CCN1C(=O)N(CC)C2C1NC(=S)N2/N=C/C=C/c1ccccc1` (stereo not given) the growth was 26.2% (inactive).
`O=C1C=CC2(O)OC(c3ccccc3)CC(=O)C2=C1O` (stereo not given) was tested, and the growth was 78.9% (inactive).
In the case of `CN(C)c1ccc(Cc2cc(-c3ccccc3)nn(C/C(=N/O)c3ccccc3)c2=O)cc1`, the growth is reported as 17.9% (inactive).
For `CCCC1Cc2cc(-n3nc(C)c4c3CC(C)(C)CC4=O)cc(NC3CCC(O)CC3)c2C(=O)N1` (stereo not given), the growth was 38% (inactive).
In the case of `C(=N\Nc1nnc2n1N=C(c1ccccc1)CS2)/c1ccc(OCc2ccccc2)cc1`, the growth is reported as 98.6% (inactive).
For `CN1CCN(CC(=O)N(C)c2ccc(N=C(c3ccccc3)c3c(O)[nH]c4ccc([N+](=O)[O-])cc34)cc2)CC1`, the growth was 56.8% (inactive).
With `CCCCN(CCC#N)C(N)=O` the growth was 106% (inactive).
`c1ccc(Cn2cc3c(c2)-c2nc(Nc4ccccc4)ncc2CC3)cc1` was tested, and the growth was 87.8% [100 µM] (inactive).
With `N#C/C(=C\c1cccc2cnccc12)N1N=NC2C=CC=CC21` (stereo not given) the growth was 30.7% (inactive).
`CC(=O)Cc1nsc(NC(=O)c2cc(-c3cc(Cl)ccc3Cl)oc2C)n1` was tested, and the growth was 101% (inactive).
`C[C@H]1c2ccccc2CN1CCCOc1cc2c(cc1OCC1CC1)C1(CCCC1)C(N)=N2` was tested, and the growth was 67.6% (inactive).
For `O=C(Nc1ccc2c(c1)-c1ccccc1C2)C1CC(=O)N(c2ccc3c(c2)OCO3)C1` (stereo not given), the growth was 73% [50 µM] (inactive).
`COc1ccc(C(=O)/C=C/c2ccc(C)cc2)cc1S(N)(=O)=O` was tested, and the growth was 6.38% (active).
`COc1ccc(-c2nc3cc(C(=O)NC4CCCCC4)ccc3n2C2CCCCC2)cc1` was tested, and the growth was 96.4% (inactive).
With `CCOC(=O)CSc1nc2sc3c(c2c(=O)n1-c1ccccc1)CCCCC3` the growth was 95.1% (inactive).
With `Cc1ccc(Nc2oc(-c3ccccc3)nc2[P+](c2ccccc2)(c2ccccc2)c2ccccc2)cc1` the growth was 7.56% (active).
With `CC(=O)OCC(=O)O[C@@H]1C[C@]2(C(C)C)O[C@@]1(C)[C@@H]1CC[C@@H](C)[C@H]1[C@@H]2OC(=O)/C=C/c1ccccc1` the growth was 20.3% (inactive).
For `CN(C)CCOc1ccc(/C(=C(/CCCCCCCCCC[P+](c2ccccc2)(c2ccccc2)c2ccccc2)c2ccccc2)c2ccccc2)cc1`, the growth was -86.2% (active).
In the case of `CCN(CC)CCN1C(=O)c2c(c(C)c3c(oc4cc(OC)ccc43)c2C)C1=O`, the growth is reported as 32.2% (inactive).
`O=c1[nH]c(CN2CCN(c3ccccc3)CC2)nc2c(Br)cc(Br)cc12` was tested, and the growth was 110% (inactive).
With `COc1ccc(/C=C\c2cc(OC)c(OC)c(OC)c2)cc1OCC(=O)Nc1nc2ccccc2s1` the growth was 34.9% (inactive).
